Measurements as given in PubChem BioAssay AID652268 (The Scripps Research Institute Molecular Screening Center, 2013).
About 160 (10%) of roughly 1,600 compounds were called active. These entries were drawn from the full list. Unmarked numbers belong to inactive results. No stated cut-off is given here; in the data, active means activation above about 1.3%; inactive means the rest.

test: nonspecific cAMP agonists in parental HEK-CNG cells, counter-screen for GalR3 antagonist project, cell-based, fluorescence, high throughput (AID 652268); conditions: HEK293-CNG parental cells, cAMP membrane potential fluorescence; at 3 µM; hits give high values; normalised: DMSO wells 0%, forskolin wells 100%

| Structure (SMILES) | activation |
| --- | --- |
| COCCN1Cc2cccc(C(=O)Nc3ccccc3OC)c2C1=O | 0.15% |
| CCc1ccc(-c2nc(SCC(=O)NC3CCCC3)n[nH]2)cc1 | 0.04% |
| COc1ccc(OC)c(NC(=O)CSc2nc(N)c(-c3ccccc3)c(=O)[nH]2)c1 | 0.95% |
| C[C@@]12C(=O)N(c3cccc(Br)c3)C(=O)N1[C@H](c1ccc(Cl)cc1)[C@@H]1C(=O)N(C3CCCCC3)C(=O)[C@@H]12 | -2.49% |
| CCNC(=S)Nc1ccc(OC(F)(F)F)cc1 | -0.01% |
| CC(C)(CNC(=O)c1ccc(Cl)c(S(=O)(=O)N2CCc3ccccc3C2)c1)N1CCOCC1 | -0.38% |
| CC(=O)N1CCCc2cc(S(=O)(=O)N3CCCC(C(=O)N4CCN(c5cccc(Cl)c5)CC4)C3)ccc21 (configuration not stated) | -1.04% |
| c1ccc(Cc2ccc(OCCn3ccnc3)cc2)cc1 | -0.02% |
| Nc1ncnc2c1ncn2C1OC(CO)CC1O (configuration not stated) | -0.01% |
| COc1ccc(NS(=O)(=O)c2ccc(NC(=O)c3ccc(N(C)S(C)(=O)=O)cc3)cc2)cc1 | -0.8% |
| COc1ccc(C2CC(=O)Nc3sc(=N)c4c(N)c(C#N)c(N)nc4c32)cc1OC (configuration not stated) | -0.03% |
| COc1ccc(N(C(=O)CNC(=O)c2ccco2)C(C(=O)NCC2CCCO2)c2ccccc2)cc1Cl (configuration not stated) | -0.24% |
| CSc1nc(N)c(C#N)c(-c2ccccc2Cl)c1C#N | -0.24% |
| COc1ccc(C(=O)COC(=O)COc2ccc(C)c(C)c2)cc1 | 0.4% |
| CCN(CC(=O)NCc1ccc(Cl)cc1)C(=O)CSc1ccccc1 | -0.45% |
| Cc1c(Cl)cccc1NC(=O)CSc1ccc(-c2cccnc2)nn1 | 0.04% |
| COC(=O)c1cccc([N+](=O)[O-])c1CS(=O)(=O)c1ccc(C)cc1 | -0.01% |
| CNC(=O)NC(=O)CSc1nnc(-c2ccc(F)cc2)n1CC1CCCO1 (configuration not stated) | 0.01% |
| O=C(NC(Nc1nc2ccc([N+](=O)[O-])cc2s1)(C(F)(F)F)C(F)(F)F)c1ccccc1 | 9.23% (active) |
| CC(C)[C@@H](C(=O)OCC(=O)c1ccc2c(c1)NC(=O)CO2)N1C(=O)c2ccccc2C1=O | 0.06% |
| O=C(CC(O)(C(F)(F)F)C(F)(F)F)Nc1ccc(Cl)c(Cl)c1 | 1.84% (active) |
| CN(Cc1cccnc1)C(=O)c1cc(COc2ccc3ncccc3c2)on1 | -0.15% |
| CC(=O)c1c(C)[nH]c(C(=O)COC(=O)c2cccc(S(=O)(=O)N(C)c3ccccc3)c2)c1C | -0.83% |

| Structure (SMILES) | activation |
| --- | --- |
| Cn1nccc1C(=O)NC1CCCc2c1cnn2-c1ccc(F)cc1F (configuration not stated) | -0.59% |
| CCOc1cc(C(=O)N2CCc3cc(OC)c(OC)cc3C2)ccc1OC(F)F | 1.51% (active) |
| CCN1/C(=C\c2ccc3ccccc3[n+]2CC)Sc2cc(C)ccc21 | 8.28% (active) |
| CCn1c(-c2cc(OC)ccc2OC)csc1=Nc1c(C)n(C)n(-c2ccccc2)c1=O | 0.13% |
| COc1ccc(CCNc2nc3ccc(C)cc3n3cnnc23)cc1OC | 0.25% |
| Cn1cnc([N+](=O)[O-])c1Nc1ccccc1O | 0.12% |
| Cc1ccc(S(=O)(=O)N2CCN(C(=O)COC(=O)c3c(C)cc(C)cc3C)CC2)c(C)c1 | 0.55% |
| O=C(Nc1ccc(CSc2ccccc2)cc1)c1ccc(CN2CCOCC2)cc1 | -1.27% |
| Nc1nc(NCC(=O)O)nc(N2CCCCCC2)c1[N+](=O)[O-] | 0.22% |
| COc1ccc(C2Nc3ccccc3C(=O)N2c2ccc(Cl)cc2)cc1Cn1cc([N+](=O)[O-])cn1 (configuration not stated) | -0.27% |
| CC(=O)OC(C)C[N+](C)(C)C (configuration not stated) | 0.43% |
| COc1cc(C(=O)Nn2c(O)c(C3=c4ccccc4=NC3=O)sc2=S)ccc1O | -0.64% |
| CCOC(=O)c1c(NC(=O)CSc2nccc(=O)[nH]2)sc(C)c1C | -1.63% |
| Cn1c(N)c(C(=O)COC(=O)c2cnc(Cl)c(Cl)c2)c(=O)n(C)c1=O | 0.4% |
| CC1(C)CC(N2CCN(C(c3ccccc3)c3ccccc3)CC2)=CC(=[N+]2CCCCC2)C1 | 10.7% (active) |
| Nc1nonc1-n1nnc(C(=O)N/N=C/c2cc(Br)ccc2O)c1CSC1=NCCS1 | 0.22% |
| COC(=O)c1ccc(/C=N/N2C(C)CCCC2C)cc1 (configuration not stated) | 0.27% |
| c1coc(CNc2ncnc3ccccc23)c1 | 0% |
| COc1ccc(-c2[nH]nc3c2C(c2ccncc2)C(C#N)=C(N)O3)cc1 (configuration not stated) | 0.22% |
| COc1ccc(-c2csc(-c3cccs3)n2)cc1OC | 0.07% |
| O=C(/C=C/c1c(F)cccc1Cl)Nc1nn[nH]n1 | 0.23% |
| CCCCNC(=O)c1ccccc1NC(=O)C1=C(C)OCCS1 | -0.01% |
| COc1cc(NC(=O)c2cc([N+](=O)[O-])ccc2Br)ccc1NC(=O)c1ccco1 | -0.55% |

| Structure (SMILES) | activation |
| --- | --- |
| CCCn1nc(C(=O)NNC(=O)CSCC(=O)Nc2cc(C)on2)c2ccccc2c1=O | 0.16% |
| Cc1nc2ccccc2cc1OCc1ccc(F)cc1 | 1.08% |
| COc1cc(Cl)c(C)cc1NC(=O)[C@@H]1CCCN1C(=O)c1cccs1 | -0.08% |
| CCOc1ccc(Br)cc1CSC(=N)N | 3.59% (active) |
| O=C(Nc1ccccc1Cl)/C(Cl)=C(\Cl)S(=O)c1ccccc1 (configuration not stated) | 3.18% (active) |
| NC(=O)c1ccc(NC(=O)COC(=O)C(Cc2ccccc2)NC(=O)c2ccccc2)cc1 (configuration not stated) | -0.37% |
| Cc1ccc(F)cc1NC(=O)Cc1nn(C)c(=O)c2ccccc12 | 0.14% |
| CSc1nccc(NC(=O)c2ccc(C(C)(C)C)cc2)n1 | 0.22% |
| Cc1c(C=O)c2ccccc2n1CC(=O)O | 0.2% |
| O=C(CC1C(=O)NCCN1CC(c1ccccc1)c1ccccc1)NCCc1cn[nH]c1 (configuration not stated) | 0.5% |
| OC[C@@H]1CN(Cc2ccc(-c3ccccc3)cc2)C[C@H](n2cnc3c(NC4CCCC4)ncnc32)O1 | -0.91% |
| COc1cc2c(cc1OC)C(c1cccc([N+](=O)[O-])c1)=NCC2 | 0.46% |
| C#Cc1ccc(NC(=O)C2(C)CCN2C(=O)Cc2ccc(-c3ccccc3)cc2)cc1 (configuration not stated) | -0.7% |
| CC(CCc1ccccc1)NCC(O)c1cccc([N+](=O)[O-])c1 (configuration not stated) | 0.27% |
| Cn1c(CN2CCOCC2)nc2cc(NC(=O)c3ccc(Cl)cc3)ccc21 | 0.05% |
| CSc1nc(N(C)NC(=O)c2cccc(C)c2)c2ccccc2n1 | 2.12% (active) |
| C=CCC1(CC=C)CCCN1C(=O)c1cc(COc2ccc(-n3cncn3)cc2)on1 | -0.46% |
| CCCOc1ccc(Cc2c(Cl)nc(SC)nc2NC)cc1 | 1.12% |
| COCCNC(=O)/C(C#N)=C/c1cccc(OCc2ccccc2)c1 | 0.53% |
| CCOC(=O)c1cc2n(c1C)-c1ccccc1C2=O | 0.34% |
| CCOc1ccc(C(C)=O)cc1COC(=O)c1cnc(Cl)c(Cl)c1 | 4.48% (active) |
